Key:
Assay in all cases: protein domain microarray probed with biotinylated miRNA; Domain array: 20 mM Tris-HCl pH 7.4, 200 mM KCl, 0.2 mM EDTA, 0.05% NP40, 2 ug/ul heparin, overnight 4 C. ORF array: PBS pH 7.0 with RNase inhibitor, 100 ng RNA; high values mean tight binding
Details in all cases: ssRNA
[1] = target: T1, RBM5 (Homo sapiens, UniProt P52756)
T1 sequence: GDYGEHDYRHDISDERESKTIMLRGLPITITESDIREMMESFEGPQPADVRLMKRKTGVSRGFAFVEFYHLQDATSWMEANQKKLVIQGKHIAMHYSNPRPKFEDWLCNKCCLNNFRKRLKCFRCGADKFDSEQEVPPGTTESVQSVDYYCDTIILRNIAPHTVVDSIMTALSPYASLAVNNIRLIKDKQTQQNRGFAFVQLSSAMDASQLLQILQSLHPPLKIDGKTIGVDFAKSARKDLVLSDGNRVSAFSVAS

[2] = target: T2, RKHD4(1-2) (Homo sapiens, UniProt A1L020)
T2 sequence: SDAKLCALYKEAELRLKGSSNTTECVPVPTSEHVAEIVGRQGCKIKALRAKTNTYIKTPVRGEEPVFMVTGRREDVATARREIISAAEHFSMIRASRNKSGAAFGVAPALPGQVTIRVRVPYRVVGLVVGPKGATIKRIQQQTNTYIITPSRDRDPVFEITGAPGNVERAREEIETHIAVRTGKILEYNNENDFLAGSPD

[3] = target: T3, SRP46 (Homo sapiens, UniProt Q9BRL6)
T3 sequence: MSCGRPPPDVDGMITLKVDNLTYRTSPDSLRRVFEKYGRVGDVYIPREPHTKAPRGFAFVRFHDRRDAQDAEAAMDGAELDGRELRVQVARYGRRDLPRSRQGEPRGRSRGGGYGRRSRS

[4] = target: PRPF8 (Homo sapiens, UniProt Q6P2Q9)
[5] = target: PPIE (Homo sapiens, UniProt Q9UNP9)
[6] = target: ADAD1 (Homo sapiens, UniProt Q96M93)
[7] = target: T4, SFRS5 (Homo sapiens, UniProt Q13243)
T4 sequence: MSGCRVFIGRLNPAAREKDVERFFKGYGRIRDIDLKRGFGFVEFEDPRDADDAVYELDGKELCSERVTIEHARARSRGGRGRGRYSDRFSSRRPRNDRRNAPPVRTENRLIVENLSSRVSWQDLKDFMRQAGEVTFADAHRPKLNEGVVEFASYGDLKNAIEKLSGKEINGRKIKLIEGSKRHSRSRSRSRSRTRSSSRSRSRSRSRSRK

[8] = target: RBMXL2 (Homo sapiens, UniProt O75526)
[9] = target: T5, ANKHD1 (Homo sapiens, UniProt Q8IWZ3)
T5 sequence: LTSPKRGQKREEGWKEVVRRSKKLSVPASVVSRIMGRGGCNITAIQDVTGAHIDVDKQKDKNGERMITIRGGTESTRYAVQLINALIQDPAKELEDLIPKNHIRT

[10] = target: T6, RBM34 (Homo sapiens, UniProt P42696)
T6 sequence: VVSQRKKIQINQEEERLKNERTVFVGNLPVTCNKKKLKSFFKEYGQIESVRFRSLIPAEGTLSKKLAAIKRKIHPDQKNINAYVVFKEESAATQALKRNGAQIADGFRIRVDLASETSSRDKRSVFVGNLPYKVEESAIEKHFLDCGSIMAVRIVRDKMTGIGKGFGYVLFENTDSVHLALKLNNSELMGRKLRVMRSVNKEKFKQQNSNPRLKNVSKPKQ

[11] = target: SF3B4 (Homo sapiens, UniProt Q15427)
[12] = target: T7, SFRS15 (Homo sapiens, UniProt O95104)
T7 sequence: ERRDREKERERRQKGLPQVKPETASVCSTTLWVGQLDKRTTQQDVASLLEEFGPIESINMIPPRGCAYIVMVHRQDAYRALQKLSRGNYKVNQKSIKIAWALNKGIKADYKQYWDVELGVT

[13] = target: RBMY1D / RBMY1E (Homo sapiens, UniProt P0DJD3)
[14] = target: SF2 (Homo sapiens, UniProt Q07955)
[15] = target: PTBP2 (Homo sapiens, UniProt Q9UKA9)
[16] = target: SR140 (Homo sapiens, UniProt O15042)
[17] = target: T8, RBM22 (Homo sapiens, UniProt Q9NW64)
T8 sequence: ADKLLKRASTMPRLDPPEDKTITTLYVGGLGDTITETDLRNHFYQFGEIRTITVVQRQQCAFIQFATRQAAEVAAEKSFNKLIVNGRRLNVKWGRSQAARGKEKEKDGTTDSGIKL

[18] = target: RBPMS2 (Homo sapiens, UniProt Q6ZRY4)
[19] = target: T9, SFRS3 (Homo sapiens, UniProt P84103)
T9 sequence: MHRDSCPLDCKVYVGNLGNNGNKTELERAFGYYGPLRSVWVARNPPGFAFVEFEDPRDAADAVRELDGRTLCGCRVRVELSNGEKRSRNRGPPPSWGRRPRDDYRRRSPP

[20] = target: T10, TRSPAP1 (Homo sapiens, UniProt Q9NX07)
T10 sequence: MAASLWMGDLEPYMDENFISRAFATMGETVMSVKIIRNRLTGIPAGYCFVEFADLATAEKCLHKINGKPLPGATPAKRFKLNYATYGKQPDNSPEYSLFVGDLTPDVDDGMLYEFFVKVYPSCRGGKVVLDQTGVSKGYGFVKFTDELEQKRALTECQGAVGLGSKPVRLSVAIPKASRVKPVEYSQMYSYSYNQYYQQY

Chain of RBMY1D / RBMY1E (P0DJD3 1-110): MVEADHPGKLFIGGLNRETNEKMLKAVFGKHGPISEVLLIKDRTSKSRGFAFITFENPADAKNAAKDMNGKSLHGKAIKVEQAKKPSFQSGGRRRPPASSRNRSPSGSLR
Chain of SR140 (O15042 250-375): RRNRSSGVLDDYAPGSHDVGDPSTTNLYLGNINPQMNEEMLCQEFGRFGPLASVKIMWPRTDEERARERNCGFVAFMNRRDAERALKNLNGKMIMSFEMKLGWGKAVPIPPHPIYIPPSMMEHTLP
Chain of SF2 (Q07955 1-220): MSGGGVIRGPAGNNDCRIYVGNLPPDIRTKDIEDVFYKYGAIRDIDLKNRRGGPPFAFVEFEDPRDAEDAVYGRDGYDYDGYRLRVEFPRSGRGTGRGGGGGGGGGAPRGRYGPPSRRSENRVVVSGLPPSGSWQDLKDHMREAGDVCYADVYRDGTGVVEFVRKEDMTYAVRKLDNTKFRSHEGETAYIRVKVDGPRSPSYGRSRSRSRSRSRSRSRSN
Chain of ADAD1 (Q96M93 77-182): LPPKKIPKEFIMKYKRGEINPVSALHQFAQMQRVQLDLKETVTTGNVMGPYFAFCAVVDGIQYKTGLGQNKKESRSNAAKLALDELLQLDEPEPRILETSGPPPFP
Chain of PTBP2 (Q9UKA9 40-531): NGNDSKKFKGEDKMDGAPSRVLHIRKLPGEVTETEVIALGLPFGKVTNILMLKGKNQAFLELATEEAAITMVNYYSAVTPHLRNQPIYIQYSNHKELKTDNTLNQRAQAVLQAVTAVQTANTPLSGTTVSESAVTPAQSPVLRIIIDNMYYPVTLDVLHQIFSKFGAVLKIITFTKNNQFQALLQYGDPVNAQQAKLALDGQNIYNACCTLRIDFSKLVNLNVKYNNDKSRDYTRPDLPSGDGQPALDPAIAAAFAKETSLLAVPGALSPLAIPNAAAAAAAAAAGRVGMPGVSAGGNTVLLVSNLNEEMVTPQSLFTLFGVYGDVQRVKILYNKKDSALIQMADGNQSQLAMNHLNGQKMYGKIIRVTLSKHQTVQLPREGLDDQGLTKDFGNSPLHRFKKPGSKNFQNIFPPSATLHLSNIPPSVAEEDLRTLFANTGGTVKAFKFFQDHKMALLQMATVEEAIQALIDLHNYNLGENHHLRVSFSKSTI
Chain of RBMXL2 (O75526 1-110): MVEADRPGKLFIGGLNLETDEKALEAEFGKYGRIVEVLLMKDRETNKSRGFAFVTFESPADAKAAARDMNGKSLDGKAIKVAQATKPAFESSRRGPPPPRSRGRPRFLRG
Chain of PRPF8 (Q6P2Q9 965-1100): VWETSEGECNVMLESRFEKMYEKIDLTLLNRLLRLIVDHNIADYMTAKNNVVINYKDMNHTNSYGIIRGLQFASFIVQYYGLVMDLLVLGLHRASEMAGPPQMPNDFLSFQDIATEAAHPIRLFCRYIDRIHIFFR
Chain of RBPMS2 (Q6ZRY4 10-130): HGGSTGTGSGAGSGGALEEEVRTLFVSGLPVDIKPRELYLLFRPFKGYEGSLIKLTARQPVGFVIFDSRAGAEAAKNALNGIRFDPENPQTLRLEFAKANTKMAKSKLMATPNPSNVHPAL
Chain of PPIE (Q9UNP9 1-110): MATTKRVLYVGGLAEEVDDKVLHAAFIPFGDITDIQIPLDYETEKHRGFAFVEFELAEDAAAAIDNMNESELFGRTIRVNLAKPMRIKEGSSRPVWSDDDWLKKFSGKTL
Chain of SF3B4 (Q15427 1-200): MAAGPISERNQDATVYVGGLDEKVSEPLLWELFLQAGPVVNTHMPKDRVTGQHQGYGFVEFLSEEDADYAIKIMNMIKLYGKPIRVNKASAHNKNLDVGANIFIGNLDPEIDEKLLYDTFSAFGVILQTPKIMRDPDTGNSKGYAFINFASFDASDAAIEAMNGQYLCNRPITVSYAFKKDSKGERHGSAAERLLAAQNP

Sequence	binding signal [1] [fluorescence intensity]	binding signal [2] [fluorescence intensity]	binding signal [3] [fluorescence intensity]	binding signal [4] [fluorescence intensity]	binding signal [5] [fluorescence intensity]	binding signal [6] [fluorescence intensity]	binding signal [7] [fluorescence intensity]	binding signal [8] [fluorescence intensity]	binding signal [9] [fluorescence intensity]	binding signal [10] [fluorescence intensity]	binding signal [11] [fluorescence intensity]	binding signal [12] [fluorescence intensity]	binding signal [13] [fluorescence intensity]	binding signal [14] [fluorescence intensity]	binding signal [15] [fluorescence intensity]	binding signal [16] [fluorescence intensity]	binding signal [17] [fluorescence intensity]	binding signal [18] [fluorescence intensity]	binding signal [19] [fluorescence intensity]	binding signal [20] [fluorescence intensity]
CAGUGCAAUGAUGAAAGGGCAU	593 ± 12.6	1280 ± 81.8	797 ± 34.1	31.6 ± 16.2	451 ± 19.3	44.5 ± 2.96	151 ± 10.5	1800 ± 20.8	27.3 ± 0.926	102 ± 9.41	1680 ± 98.9	141 ± 12.5	1280 ± 58.5	702.4 ± 1.9	55.4 ± 5.87	43.9 ± 3.02	52.6 ± 1.44	1650 ± 53.9	219 ± 8.61	84.1 ± 10.6
AGAGGUAGUAGGUUGCAUAGUU	1310 ± 32.6	1980 ± 164	1390 ± 35.5		817 ± 64.4	65 ± 1.55	151 ± 12.7	2569 ± 8.99	37.7 ± 0.622	148 ± 10.7	1440 ± 72.2	153 ± 14.1	2080 ± 121	925 ± 29.4	96.6 ± 13.3	142.1 ± 1.25	71.81 ± 0.233	1780 ± 12.1	324.4 ± 0.806	351 ± 8.57
UGAGGUAGUAGGUUGUAUAGUU	356 ± 13.4	1130 ± 28.7	208 ± 90.3	25.3 ± 8.73	232 ± 2.04	23.1 ± 6.46		867 ± 9.01	21.6 ± 2.06	40.9 ± 12.8	346 ± 11.8	46.2 ± 1.86	892 ± 33.6	70.4 ± 4.98	49.5 ± 9.89	32 ± 0.467	25.7 ± 2.21	118 ± 2.62	37.7 ± 9.2	79.2 ± 10.3
UGAGGUAGUAGGUUGUGUGGUU	858 ± 19.2	1430 ± 37.1	1046 ± 4.09		1030 ± 108	157 ± 3.28	215 ± 3.13	1610 ± 44.5	101 ± 1.94	228 ± 3.75	1290 ± 27	289 ± 27.3	1420 ± 19.5	895.8 ± 6.29	166 ± 17.3	149 ± 8.63	126 ± 31.8	515 ± 10.3	276 ± 12.7	332 ± 22.4
UAGCUUAUCAGACUGAUGUUGA	21.2 ± 2.33	932 ± 115	41.5 ± 2.43		91.8 ± 5.98			826.37 ± 0.587			700 ± 28.6	22.3 ± 2.16	817.2 ± 6.26	126 ± 12.9	23.2 ± 6.02	21.9 ± 3.08		37.6 ± 9.28	34.7 ± 4.07	45.5 ± 1.42
UGAGGUAGUAGGUUGUAUGGUU	930 ± 19.2	1640 ± 102	1040 ± 52.8	22 ± 1.98	958 ± 40.9	97.885 ± 0.0354	155 ± 8.02	1440 ± 338	53.6 ± 1.31	153 ± 25.5	638.1 ± 5.52	154.2 ± 0.983	1480 ± 96.8	700 ± 28	147 ± 8.05	80.2 ± 12.3	113.1 ± 0.177	434 ± 21.2	235 ± 17.9	269 ± 24.3

From PMC11574364
